Measurements as given in PubChem BioAssay AID2061323 (National Center for Advancing Translational Sciences (NCATS), 2025).
Records with an inconclusive call do not appear. Activity calls are given as the source filed them. The call rests on the fitted dose curve; in most records, active means well fitted inhibition curve with a large enough effect; inconclusive means small, poorly fitted or top-dose-only effect; inactive means flat fitted curve, though single readings scatter.

assay: Identification of antibody-drug conjugate (ADC) payloads which are substrates of ATP-binding cassette drug efflux transporters: ABCG2-HEK293-R5 cell line; conditions: ABCG2-HEK293-R5 viability, CellTiter-Glo ATP luminescence, 48 h
Source text: Antibody-drug conjugates (ADCs) feature an antibody recognizing a specific protein joined to a potent toxic payload. Numerous antibody-drug conjugates have received FDA approval; however, clinical resistance arises. Resistance mechanisms include decreased expression or mutation of the antibody target, impaired payload release, or increased expression of ATP-binding cassette (ABC) efflux transporters associated with multidrug resistance. We therefore sought to characterize the interaction of ABC multidrug transporters with ADC payloads. We performed a high-throughput screen with 27 common ADC payloads using cells lines expressing ABC transporters P-glycoprotein (P-gp, encoded by ABCB1) or ABCG2 (encoded by ABCG2). Confirmatory assays were also performed using cells transfected to express P-gp, ABCG2, or MRP1 (encoded by ABCC1). Several commonly used ADC payloads were substrates of P-gp, including calicheamicin gamma1, monomethyl auristatin E, DM1, and DM4. All the pyrrolobenzodiazepines tested - SJG136, SGD-1882, SG2057, and SG3199 - were substrates of P-gp, ABCG2, and MRP1. […] These findings highlight the risk of transporter-mediated resistance with certain ADC payloads and underscore the importance of selecting payloads that evade ABC transporter recognition in future ADC development.
HEK-293 cells were transfected with empty vector (pcDNA) or vector containing the human ABCB1 (MDR-19), ABCG2 (R-5), or ABCC1 gene (MRP1) and were maintained in EMEM with 2 mg/mL G418 added to maintain transporter expression. The HeLa derivative KB-3-1 and the P-gp overexpressing KB-8-5-11 subline were maintained in DMEM; KB-8-5-11 additionally received 100 ng/mL colchicine. H460 parental cells were obtained from the Division of Cancer Treatment and Diagnosis Tumor Repository, National Cancer Institute at Frederick, MD and were cultured in RPMI. The ABCG2 expressing subline H460 MX20 was generated by selecting H460 cells in 20 nM mitoxantrone. Media in all cases was supplemented with 10% FBS and 1% penicillin-streptomycin. We explored 27 common ADC payloads, in two orthogonal, paired cell line sets-a drug selected and transfected set for each transporter--to identify substrates of the ABC transporters P-gp and ABCG2. Compounds were sourced from Levena Biopharma (San Diego, CA), Selleck Chem (Houston, TX), ChemieTek (Indianapolis, IN), or Microsource Discovery Systems (Gaylordsville, CT). Screening was performed as previously described. Briefly, cells were plated at a density of 500 cells/well in 1536 well plates with compounds added using a 1536-head pin tool (Kalypsys, San Diego CA). Cells were incubated with cytotoxic drugs and processed with CellTiter Glo reagent (Promega, Madison, WI) to determine viability after 48 hours. […]

Row | Structure (SMILES) | Potency
1 | COc1cc2cc(c1Cl)N(C)C(=O)C[C@H](OC(=O)[C@H](C)N(C)C(=O)CCC(C)(C)S)[C@]1(C)OC1[C@H](C)C1C[C@@](O)(NC(=O)O1)[C@H](OC)/C=C/C=C(\C)C2 (some centres undefined) | 2.4 nM (active)
2 | COc1cc2cc(C(=O)N3C[C@@H](CCl)c4c3cc(O)c3ccccc43)[nH]c2c(OC)c1OC | 21.2 nM (active)
3 | CC[C@H](C)[C@@H]([C@@H](CC(=O)N1CCC[C@H]1[C@H](OC)[C@@H](C)C(=O)N[C@H](C)[C@@H](O)c1ccccc1)OC)N(C)C(=O)[C@@H](NC(=O)[C@H](C(C)C)N(C)C)C(C)C | 8.4 nM (active)
4 | CC[C@@]1(O)C(=O)OCc2c1cc1n(c2=O)Cc2cc3ccccc3nc2-1 | 13.4 nM (active)
